Only a selection was taken, and hits are over-represented in it overall.
TTR transcr act: activators of transthyretin transcription | 92,000 tested, 1.3% active | AID 1117267 | activation, % at 16.7 µM | SH-SY5Y TTR promoter Gaussia luciferase, luminescence; 100% = recombinant luciferase protein wells;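 active = activation above the mean of all tested compounds plus 3 SD, cut at about 9.5% in these data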;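 also: cells exposed to compounds for one day before reading; 0% = median of all test compound wells on the plate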
HuH7 TTR inh: counter-screen for TTR activators: TTR transcription inhibitors in HuH7 cells | shares compounds with TTR transcr act | HuH7 TTR promoter-Gaussia luciferase reporter, luminescence | inhibition, % at 16.7 µM | 1,100 tested, 4% active | AID 1117279;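 active = average inhibition above the solvent-only control wells' mean plus 3 SD, cut at about 15% in these data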;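 also: 0% = cells with DMSO only and 100% = cells with inhibitor control FD; inhibitors lower well luminescence so higher value means more inhibition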
TTR up confirm: human TTR transcription activation, confirmation | shares compounds with TTR transcr act | SHSY5Y TTR promoter Gaussia luciferase, luminescence; 100% = purified Lucia enzyme wells, no cells | activation, % at 16.7 µM | 1,100 tested, under 10 active | AID 1117280;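 active = mean activation above a set limit taken from the earlier primary screen, cut at about 11% in these data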;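 also: 0% = DMSO-treated cells and 100% = recombinant Lucia luciferase without cells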
Numbers without * were called inactive; ! = a repeat was not active.

SMILES	TTR transcr act	others
O=C(O)CCNS(=O)(=O)c1ccc2ccccc2c1	0.9
CC(OC(=O)Cn1c(C(F)(F)F)nc2ccccc21)C(=O)N1CCCc2ccccc21 (stereo not drawn)	3.9
COC(=O)C(CCSC)NC(=O)C(NC(=O)C1CCC(C)CC1)C(C)C (stereo not drawn)	-2.4
CCCCCCCCCCCCC(=O)CCCCC(=O)O	-1.0
O=C(Nc1ccc(C(O)(C(F)(F)F)C(F)(F)F)cc1)c1ccccc1C(F)(F)F	6.4
Cc1ccccc1-c1nc(-c2cccnc2)no1	-0.6
Cc1ccc(-c2nc3ncccn3c2NC(=O)c2ccc(F)cc2)cc1	0.5
O=C(OCc1ccccc1)[C@H](Cc1ccccc1)NC(=O)[C@@H]1CC=C[C@@H]2CCN(CCc3ccccc3)C(=O)[C@@H]21	0.5
O=C(NC1CCCCN(Cc2ccc(Cl)cc2)C1=O)c1ccc(-c2ccccc2)cc1 (stereo not drawn)	-1.1
CN(Cc1ccco1)c1ncnc2ccc(-c3ccc4c(c3)OCO4)cc12	27.0*!	HuH7 TTR inh=-6.5;TTR up confirm=0.4
COc1ccc(-c2cn(-c3ccc(Cl)cc3)c3[n+]2CCCCC3)cc1	11.9*	HuH7 TTR inh=0.1;TTR up confirm=0.6
Nc1[nH]c(C(=O)c2ccccc2)c(-c2ccc(Br)cc2)c1C(=O)NCCCN1CCOCC1	2.7
CC1(c2nnnn2Cc2ccccc2)CCCCC(=O)N1Cc1cccs1 (stereo not drawn)	-0.6
CCN1CCCCC(NC(C)=O)C1=O (stereo not drawn)	-0.4
CC(C)(C)OC(=O)NCc1cc2c(cc1/C=C/S(=O)(=O)NCc1ccc(F)cc1)OCO2	1.0
CCN1C(=O)[C@H]2[C@@H](c3ccc(OC)cc3)N[C@]3(CCCN(Cc4ccco4)C3=O)[C@H]2C1=O	3.7
O=C(O)CNS(=O)(=O)c1cccc(Cl)c1	14.6*	HuH7 TTR inh=-11.3;TTR up confirm=4.2
O=[N+]([O-])c1ncccc1OCCOc1ccc(Cl)cc1Cl	0.1
COC(=O)[C@]12C[C@H](CC(=O)N3CCN(C(=O)C4CC4)CC3)C(=O)N(Cc3ccc(Cl)cc3Cl)C1=C[C@H](C(C)C)O[C@@H]2C1CC1	-1.8
O=C(O)c1ccccc1Nc1ccc([N+](=O)[O-])cc1C(=O)O	1.4
CCOC(=O)[C@@H]1CSCCS(=O)(=O)N1C(=O)[C@H](CC(C)C)NC(=O)OC(C)(C)C	0.8
CC(C)(C)[C@H]1C=C(C(=O)O)O[C@@H](OCCCCO)C1	1.7
O=C(Nc1ccccc1)Nc1c(-c2ccc(F)cc2)nc2ncccn12	1.6
Cc1ccc(NC(=O)CSc2nc(N)cc(=O)[nH]2)cc1S(=O)(=O)N1CCCCCC1	0.9
O=C(CCCCC(=O)OCC1COCO1)OCC1COCO1 (stereo not drawn)	10.4*	HuH7 TTR inh=-1.9;TTR up confirm=0.0
SMILES	TTR transcr act	others
CCOC(=O)c1c(C)n(C)c2ccc(OCC(O)CN3CCCCCC3)cc12 (stereo not drawn)	-1.2
CC(=O)NC1(NC(C)=O)CCN(C)C(c2ccccc2)C1C (stereo not drawn)	14.8*	HuH7 TTR inh=-6.3;TTR up confirm=-0.5
COC(=O)[C@]12C[C@H](CC(=O)NCCCN3CCCC3=O)C(=O)N(Cc3ccco3)C1=C[C@H](COCc1ccccc1)O[C@@H]2C	5.8
COc1ccc(CNC(=O)C2CCCN2S(=O)(=O)c2ccc(Cl)cc2)cc1 (stereo not drawn)	12.6*	HuH7 TTR inh=-12.2;TTR up confirm=-0.5
O=C(NCCc1c[nH]c2ccccc12)OCc1cn(Cc2ccc(C(F)(F)F)cc2)nn1	-1.1
COc1ccccc1CNC1CCC12CCC(c1ccccc1)CC2 (stereo not drawn)	0.3
O=C(Nc1ccc2c(c1)OCO2)NC1CCCCN(Cc2cccc(Cl)c2)C1=O (stereo not drawn)	1.4
O=C(CSc1nc2ccccc2c(=O)[nH]1)NC1CCCCC1	0.1
C=CCNC(=S)/C(=C(\[O-])c1ccc(Cl)cc1)[n+]1ccccc1	1.1
COc1ccc(CN2CCN(S(=O)(=O)c3ccccc3)CC2)c(OC)c1	2.2
CC(C)(C)NC(=O)NC(=O)CSc1nnc2ccccn12	0.2
CC(C)Cc1cc(C(=O)NCCCN2CCOCC2)no1	11.2*	HuH7 TTR inh=1.9;TTR up confirm=-1.1
CSc1ccccc1NC(=O)CN(C)CC(=O)Nc1ccccc1C(F)(F)F	12.5*	HuH7 TTR inh=-19.1;TTR up confirm=0.5
COC(=O)C[C@H]1CC[C@@H]2[C@H](COc3ccc(NC(=O)c4cccc(F)c4)cc3C(=O)N2C)O1	-1.1
COc1ccc(Oc2c(Cl)cnn(-c3ccc(C(C)C)c(C)c3)c2=O)cc1	1.3
COc1ccc(C(=O)N2CCC(=O)N(C(CO)Cc3ccccc3)CC2)cc1 (stereo not drawn)	13.4*	HuH7 TTR inh=-10.5;TTR up confirm=-0.2
C[C@H]1[C@@H](OC(=O)NCCc2ccccc2)CC[C@@]23CCCN2C(=O)CCC[C@@H]13	3.1
Cc1ccc(CNC(=O)O[C@H]2CC[C@@]34CCCN3C(=O)CCC[C@H]4C2)o1	0.9
